# From PubChem BioAssay
# A number with no mark means an inactive call. Active and inactive are the calls of the source. Cut-off read from the data, not from the text of the source: active = inhibition above about 33%; inactive = the rest.
# Test: compounds suppressing VP16-driven luciferase signal – cell-based, luminescence, high throughput, counter-screen for LRH-1 inverse agonist project (AID 651615)
# Settings: Gal4-VP16 luciferase reporter cells, at 3.6 µM, stronger effect = higher value
row,SMILES,inhibition
1,COc1ccc(CC(=O)Nc2ccncc2Cl)cc1,43% (active)
2,N=c1sccn1CC(=O)Nc1ccc(S(N)(=O)=O)cc1,-2.17%
3,COc1ccc(NC(=O)CSC2=C(C#N)C(c3ccco3)C3=C(CCCC3=O)N2)c(OC)c1 (stereo not given),-14.7%
4,Cc1cc(NC(=O)c2ccc([N+](=O)[O-])o2)ccc1NC(=O)c1ccco1,-13.8%
5,CCOC(=O)c1c(NC(=O)/C=C/C(=O)O)sc(C)c1-c1ccc(Cl)cc1,5.25%
6,CCc1ccc(N2C=C(C(=O)OC)C(c3ccc(OC)cc3)C(C#N)=C2N)cc1 (stereo not given),24.5%
7,Cn1c2c(c(=O)n(C)c1=O)C(C(F)(F)F)(C(F)(F)F)N=C(CCC1CCCCC1)N2,41.1% (active)
8,CC(=O)N1CCN(c2ccccc2NC(=O)c2cc3ccccc3o2)CC1,2.75%
9,CCc1c(O)nc(SCC(=O)Nc2ccccc2C)n(-c2ccc(C)cc2)c1=O,-1.84%
10,c1ccc2c(c1)C1=NCCN1c1ccccc1-2,87.8% (active)
11,Cc1cc2ccccn2c1C(=O)c1ccc([N+](=O)[O-])o1,-0.71%
12,COc1cc(-c2cc(C(=O)NCc3ccc(S(N)(=O)=O)cc3)c3ccccc3n2)cc(OC)c1OC,-26.4%
13,CCCn1c(=NC(=O)CCS(=O)(=O)c2ccccc2)sc2cc(S(N)(=O)=O)ccc21,-13.8%
14,CC(=O)C1=C(c2ccc(Br)cc2)C(=O)c2ccccc2C1=O,92% (active)
15,Cc1cc(C)c2nc(-c3cccnc3)cc(C(=O)NC(C)c3cnn(C)c3C)c2c1 (stereo not given),-13.5%
